Measurements as given in PubChem BioAssay (Tox21).
Values without a mark were called inactive. Inconclusive results are not listed. Entries that show only a call come without a potency. Activity calls are given as the source filed them. Unless noted, calls come from the whole dose curve.

Assays:
[1] = Nuclear factor erythroid 2-related factor 2/antioxidant responsive element (Nrf2/ARE) small molecule agonists: qHTS cell viability counter screen in human keratinocytes (AID 1919968; active = well fitted curve in the direction sought with a large enough effect in the repeat runs; an effect the other way counts as inactive or inconclusive; note: nearly all actives have a fitted effect of over 55% in size)
Method in brief: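 Seed 1,500 KeratinoSens cells per well, then incubate 5 h at 37 C/5% CO2. Add compounds in DMSO and incubate 23 h. Add CellTiter-Fluor, wait 1 h and read fluorescence.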

[2] = Nuclear factor erythroid 2-related factor 2/antioxidant responsive element (Nrf2/ARE) small molecule agonists: luciferase reporter gene qHTS assay in human keratinocytes (AID 1919969); note: nearly all actives have a fitted effect of over 35% in size; note: potency is the fitted concentration of half-maximal effect
[3] = molecular target: Gonadotropin-releasing hormone receptor (Homo sapiens) (UniProt P30968); assay: Human gonadotropin-releasing hormone receptor (GnRHR) small molecule agonists, calcium flux assay in GnRHR-HEK293 cells (AID 1920063); note: nearly all actives have a fitted effect of over 35% in size
Method in brief: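 Cells: HEK293 stably expressing human GnRHR. Steps: overnight (18 h) culture, 1 h calcium dye loading at 37 C, compound addition, kinetic fluorescence read at 480/540 nm. Each compound tested at 15 concentrations in triplicate.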

[4] = molecular target: KiSS-1 receptor (Homo sapiens) (UniProt Q969F8); assay: Human kisspeptin (KISS1R) small molecule agonists, calcium flux assay in KISS1R-HEK293 cells (AID 1920064; active = well fitted curve in the direction sought with a large enough effect in the repeat runs; an effect the other way counts as inactive or inconclusive)
Method in brief: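 Cells plated and incubated 18 h; dye added, 1 h at 37 C; compounds in DMSO pinned in; signal read at 480/540 nm every second for 3 min. Each compound tested at 15 concentrations in triplicate.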

[5] = G protein-coupled receptor (GPCR) small molecule agonists, calcium flux assay: HEK293 wild type cell line counter screen (AID 1920065)
Method in brief: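 Counter-screen of the Tox21 10K library for non-specific calcium release: dye-loaded cells received compounds in DMSO and were monitored by kinetic fluorescence (480/540 nm, 3 min). Fifteen concentrations, run in triplicate.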

[6] = p53 small molecule agonists, cell-based qHTS assay with human liver microsomes: qHTS cell viability counter screen (AID 1963579); note: nearly all actives have a fitted effect of over 45% in size
Method in brief: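 Cells carrying the p53 response-element beta-lactamase reporter are treated for 16 h at 37 C with test compounds in the presence of human liver microsomes and NADPH (both 0.5 mg/mL final); ATP-based CellTiter-Glo luminescence then reports viability.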

[7] = p53 small molecule agonists, cell-based qHTS assay with rat liver microsomes: qHTS cell viability counter screen (AID 1963580); note: nearly all actives have a fitted effect of over 45% in size
Method in brief: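 HCT-116 p53RE-bla, 4,000 cells/well, 5 h pre-incubation; cpd + rat liver microsomes 0.5 mg/mL + NADPH 0.5 mg/mL (final); 16 h, 37 C; CellTiter-Glo, 30 min RT; luminescence.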

[8] = p53 small molecule agonists, cell-based qHTS assay (AID 1963582; active = well fitted activation curve with a large enough effect in the signal ratio in the repeat runs, not every such curve was filed as active; the % refers to the signal ratio)
Method in brief: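 Quantitative HTS in p53RE-bla cells: after a 5 h settling period, compounds delivered in DMSO were left on cells for 16 h at 37 C, and reporter induction was measured as fluorescence following 2 h substrate loading.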

[9] = molecular target: 5-hydroxytryptamine receptor 2A (Homo sapiens) (UniProt P28223); assay: 5-hydroxytryptamine receptor 2A (HTR2A) small molecule antagonists, cell-based qHTS assay (AID 1963586); note: nearly all actives have a fitted effect of over 45% in size
Method in brief: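 Antagonist-mode intracellular calcium assay: DOI (4 nM) added after 5 min compound pre-incubation at room temperature to dye-loaded HTR2A-CHO cells. Fluorescence followed for 3 min, sampled every second.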

[10] = molecular target: 5-hydroxytryptamine receptor 2A (Homo sapiens) (UniProt P28223); assay: 5-hydroxytryptamine receptor 2A (HTR2A) small molecule agonists, cell-based qHTS assay (AID 1963587); note: nearly all actives have a fitted effect of over 30% in size
Method in brief: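 Kinetic calcium-flux fluorescence (2 min, 1 sec intervals) after compound addition in agonist mode. HTR2A-CHO cells were cultured 18 h, then dye-loaded 1 h at 37 C.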

[11] = molecular target: Muscarinic acetylcholine receptor M1 (Homo sapiens) (UniProt P11229); assay: Cholinergic receptor muscarinic 1 (CHRM1) small molecule agonists, cell-based qHTS assay (AID 1963589); note: nearly all actives have a fitted effect of over 35% in size
Method in brief: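 Agonist-mode qHTS in CHO cells stably carrying human muscarinic M1. Intracellular calcium is tracked by fluorescence every second after compound transfer; each compound runs at 15 concentrations in three independent runs.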

[12] = cAMP Responsive Elements (CRE) small molecule agonists, cell-based qHTS assay (AID 1963590)
Method in brief: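 Agonist mode qHTS in CRE-bla HEK 293T cells: compounds dosed from DMSO for 3 h at 37 C/5% CO2, followed by LiveBLAzer B/G FRET substrate for 2 h at room temperature.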

[13] = molecular target: Beta-2 adrenergic receptor (Homo sapiens) (UniProt P07550); assay: Adrenergic beta2 receptor (ADRB2) small molecule antagonists, cell-based qHTS assay (AID 1963592); note: series mostly up to about 92 µM; nearly all actives have a fitted effect of over 50% in size
Method in brief: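 Cells (CHO, stable ADRB2 overexpression) incubated 18-20hr at 37C; compounds added from DMSO; agonist mix (1nM isoproterenol, 100uM IBMX, 25uM Ro-20-1724) added; 0.5hr RT; d2-cAMP and anti-cAMP-cryptate added; 1hr RT; 665/615 nm read.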

[14] = molecular target: Beta-2 adrenergic receptor (Homo sapiens) (UniProt P07550); assay: Adrenergic beta2 receptor (ADRB2) small molecule agonists, cell-based qHTS assay (AID 1963593);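 note: CHO cells stably overexpressing human ADRB2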
Method in brief: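 CHO cells stably over-expressing ADRB2 were plated overnight at 37C, then dosed with compounds plus a stimulation mix containing 100uM IBMX and 25uM Ro-20-1724 for 0.5hr at room temperature. cAMP was measured by HTRF competition, 1hr.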

[15] = molecular target: D(2) dopamine receptor (Homo sapiens) (UniProt P14416); assay: Dopamine D2 receptor (DRD2) small molecule agonists, cell-based qHTS assay (AID 1963594); note: nearly all actives have a fitted effect of over 35% in size
Method in brief: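 cAMP accumulation in DRD2-HEK293 cells measured by HTRF after 1 h detection; compounds added 10 min before NKH477 (200nM […]) forskolin-analogue stimulation, 30 min at room temperature, with Ro20-1724 present at 0.1 mM final.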

[16] = molecular target: D(2) dopamine receptor (Homo sapiens) (UniProt P14416); assay: Dopamine D2 receptor (DRD2) small molecule antagonists, cell-based qHTS assay (AID 1963595; active = well fitted inhibition curve with a large enough effect in the signal ratio in the repeat runs, with a control signal flat; the % refers to the signal ratio)
Method in brief: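 Stable D2 receptor HEK293 line, 24 h after seeding. Compound preincubated 10 min, then quinpirole (12 nM) with forskolin analogue NKH477 (200 nM), 30 min, room temperature. Detection by time-resolved FRET of cAMP.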

[17] = p53 small molecule agonists, cell-based qHTS assay: qHTS cell viability counter screen (AID 1963581); note: nearly all actives have a fitted effect of over 45% in size
Method in brief: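 Cells: HCT-116 with p53 response element-driven beta-lactamase. Treatment: 16 h, 37 C, compounds in DMSO. Read: CellTiter-Glo luminescence after 30 min RT.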

[18] = molecular target: Muscarinic acetylcholine receptor M1 (Homo sapiens) (UniProt P11229); assay: Cholinergic receptor muscarinic 1 (CHRM1) small molecule antagonists, cell-based qHTS assay (AID 1963588); note: nearly all actives have a fitted effect of over 40% in size
Method in brief: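 CHRM1-CHO calcium-flux assay, antagonist mode. Cells were seeded 18 h, dye-loaded 1 h at 37 C and given compound for 5 min at RT, then acetylcholine was added at 50nM. FDSS fluorescence was read 3 min; 15 concentrations, three runs.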

[19] = cAMP Responsive Elements (CRE) small molecule antagonists, cell-based qHTS assay (AID 1963591; active = well fitted inhibition curve with a large enough effect in the signal ratio in the repeat runs, not every such curve was filed as active; the % refers to the signal ratio)
Method in brief: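 Antagonist mode: test compounds are co-incubated with the adenylyl cyclase activator NKH477 (0.25 uM final) on CRE-bla HEK293T cells for 3 h at 37 °C, followed by LiveBLAzer substrate loading.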

Beta-2 adrenergic receptor (Homo sapiens), sequence (P07550 whole entry, looked up): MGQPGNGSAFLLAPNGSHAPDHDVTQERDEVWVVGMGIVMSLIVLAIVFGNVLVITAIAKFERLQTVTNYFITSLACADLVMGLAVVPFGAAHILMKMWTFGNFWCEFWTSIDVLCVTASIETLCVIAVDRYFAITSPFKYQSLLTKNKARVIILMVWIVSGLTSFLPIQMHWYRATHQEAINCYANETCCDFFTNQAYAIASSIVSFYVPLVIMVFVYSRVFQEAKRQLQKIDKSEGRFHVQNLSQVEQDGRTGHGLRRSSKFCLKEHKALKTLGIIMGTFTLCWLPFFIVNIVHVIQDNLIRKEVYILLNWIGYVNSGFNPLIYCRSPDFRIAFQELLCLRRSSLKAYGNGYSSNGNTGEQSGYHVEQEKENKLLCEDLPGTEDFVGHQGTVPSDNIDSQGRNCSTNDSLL
5-hydroxytryptamine receptor 2A (Homo sapiens), sequence (P28223 whole entry, looked up): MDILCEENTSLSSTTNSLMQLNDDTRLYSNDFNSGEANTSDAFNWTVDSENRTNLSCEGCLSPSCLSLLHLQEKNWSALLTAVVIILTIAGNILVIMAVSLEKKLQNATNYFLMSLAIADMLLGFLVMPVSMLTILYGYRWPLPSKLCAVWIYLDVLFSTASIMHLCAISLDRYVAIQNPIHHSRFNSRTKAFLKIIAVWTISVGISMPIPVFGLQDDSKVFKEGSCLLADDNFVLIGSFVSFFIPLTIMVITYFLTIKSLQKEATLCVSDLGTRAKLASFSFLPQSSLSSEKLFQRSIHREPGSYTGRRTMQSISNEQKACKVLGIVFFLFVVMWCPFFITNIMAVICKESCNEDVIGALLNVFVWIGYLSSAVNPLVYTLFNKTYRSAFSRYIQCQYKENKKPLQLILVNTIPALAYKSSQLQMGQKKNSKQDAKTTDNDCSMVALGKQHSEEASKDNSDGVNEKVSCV
Gonadotropin-releasing hormone receptor (Homo sapiens), sequence (P30968 whole entry, looked up): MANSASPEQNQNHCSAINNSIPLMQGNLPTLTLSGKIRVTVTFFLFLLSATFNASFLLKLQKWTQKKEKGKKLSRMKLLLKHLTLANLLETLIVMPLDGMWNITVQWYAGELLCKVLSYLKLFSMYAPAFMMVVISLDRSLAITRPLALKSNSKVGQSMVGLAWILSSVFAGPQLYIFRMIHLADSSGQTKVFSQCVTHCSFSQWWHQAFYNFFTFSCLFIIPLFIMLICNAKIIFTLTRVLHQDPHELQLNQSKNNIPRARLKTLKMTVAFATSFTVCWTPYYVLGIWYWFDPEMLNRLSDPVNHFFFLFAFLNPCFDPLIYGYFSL
D(2) dopamine receptor (Homo sapiens), sequence (P14416 whole entry, looked up): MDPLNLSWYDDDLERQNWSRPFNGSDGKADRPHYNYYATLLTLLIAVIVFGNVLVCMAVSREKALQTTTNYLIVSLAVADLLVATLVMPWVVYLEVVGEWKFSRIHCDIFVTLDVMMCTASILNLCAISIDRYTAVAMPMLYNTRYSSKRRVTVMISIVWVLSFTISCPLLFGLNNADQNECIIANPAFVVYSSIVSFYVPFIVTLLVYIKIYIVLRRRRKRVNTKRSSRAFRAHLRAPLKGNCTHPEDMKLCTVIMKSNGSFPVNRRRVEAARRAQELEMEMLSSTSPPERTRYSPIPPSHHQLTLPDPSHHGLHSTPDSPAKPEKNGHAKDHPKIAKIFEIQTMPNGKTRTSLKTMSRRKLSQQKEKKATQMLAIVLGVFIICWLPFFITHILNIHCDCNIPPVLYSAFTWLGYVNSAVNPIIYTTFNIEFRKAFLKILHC
KiSS-1 receptor (Homo sapiens), sequence (Q969F8 whole entry, looked up): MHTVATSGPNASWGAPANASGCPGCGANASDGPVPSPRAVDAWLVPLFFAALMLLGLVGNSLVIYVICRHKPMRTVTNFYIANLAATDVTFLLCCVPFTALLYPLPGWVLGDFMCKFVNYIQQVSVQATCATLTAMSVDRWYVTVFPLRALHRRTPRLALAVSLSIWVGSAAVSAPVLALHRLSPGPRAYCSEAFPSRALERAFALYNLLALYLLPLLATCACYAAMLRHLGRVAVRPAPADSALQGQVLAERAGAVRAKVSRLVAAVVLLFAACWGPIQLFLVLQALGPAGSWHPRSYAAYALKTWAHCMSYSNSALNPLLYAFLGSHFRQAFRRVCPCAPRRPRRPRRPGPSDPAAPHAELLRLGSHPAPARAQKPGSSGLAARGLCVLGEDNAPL
Muscarinic acetylcholine receptor M1 (Homo sapiens), sequence (P11229 whole entry, looked up): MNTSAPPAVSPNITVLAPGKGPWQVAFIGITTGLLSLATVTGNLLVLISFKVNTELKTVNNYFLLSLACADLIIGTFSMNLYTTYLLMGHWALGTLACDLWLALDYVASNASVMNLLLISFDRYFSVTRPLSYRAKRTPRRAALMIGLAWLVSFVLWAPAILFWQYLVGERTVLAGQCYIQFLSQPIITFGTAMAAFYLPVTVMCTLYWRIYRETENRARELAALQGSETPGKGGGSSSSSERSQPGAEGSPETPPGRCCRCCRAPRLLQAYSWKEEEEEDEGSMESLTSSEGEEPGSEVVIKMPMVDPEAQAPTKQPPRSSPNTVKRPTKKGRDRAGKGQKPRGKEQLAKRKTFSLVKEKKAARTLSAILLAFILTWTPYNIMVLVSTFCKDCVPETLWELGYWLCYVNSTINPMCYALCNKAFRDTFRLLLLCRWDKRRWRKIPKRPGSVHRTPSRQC

CC(C)=CCOC(=O)c1ccccc1
Potency [1]: inactive | Potency [2]: inactive | Potency [3]: inactive | outcome [4]: inactive | outcome [5]: inactive | Potency [6]: inactive | Potency [7]: inactive | Potency [8]: inactive | Potency [9]: inactive | Potency [10]: inactive | Potency [11]: inactive | Potency [12]: inactive | Potency [13]: inactive | Potency [14]: inactive | Potency [15]: inactive | Potency [16]: inactive

CC(C)C(=O)Nc1cccc(C(F)(F)F)c1
Potency [1]: inactive | Potency [2]: inactive | Potency [3]: inactive | outcome [4]: inactive | outcome [5]: inactive | Potency [7]: inactive | Potency [17]: inactive | Potency [8]: inactive | Potency [9]: inactive | Potency [10]: inactive | Potency [18]: inactive | Potency [11]: inactive | Potency [19]: inactive | Potency [13]: inactive | Potency [15]: inactive | Potency [16]: inactive

C=Cc1ccccc1
Potency [1]: inactive | Potency [2]: inactive | Potency [3]: inactive | outcome [4]: inactive | outcome [5]: inactive | Potency [6]: inactive | Potency [7]: inactive | Potency [9]: inactive | Potency [10]: inactive | Potency [18]: inactive | Potency [11]: inactive | Potency [12]: inactive | Potency [19]: inactive | Potency [13]: inactive | Potency [15]: inactive | Potency [16]: inactive

NCC(=O)O
activity change, negative = cytotoxicity [1]: -4.41% [at 19 µM] | activity, positive = activation [2]: -0.375% [at 19 µM] | activity change [3]: 1.37% [at 11.8 µM, hits give high values] | activation [4]: -0.57% [at 15.8 µM] | activation [5]: -1.52% [at 11.8 µM] | activity change, negative = cytotoxicity [6]: -11.7% [at 13.5 µM] | activity change, negative = cytotoxicity [7]: -0.16% [at 13.5 µM] | activation [8]: 0.144% [at 13.5 µM] | activation [12]: -1.05% [at 19 µM] | activity change, negative = inhibition [19]: 4.57% [at 18.9 µM] | activity change, negative = inhibition [13]: -10.5% [at 19 µM] | Potency [14]: inactive | activation [15]: 4.26% [at 19 µM] | activity change, negative = inhibition [16]: -7.27% [at 18.9 µM]

C/C=C\C/C=C/CCCCCCCCOC(C)=O
Potency [1]: inactive | Potency [2]: 68.6 µM (active) | Potency [3]: inactive | outcome [4]: inactive | outcome [5]: inactive | Potency [7]: inactive | Potency [17]: inactive | Potency [9]: inactive | Potency [10]: inactive | Potency [18]: inactive | Potency [11]: inactive | Potency [13]: inactive | Potency [14]: inactive | Potency [15]: inactive | Potency [16]: inactive

CC(=O)CC(=O)OC(C)(C)C
Potency [1]: inactive | Potency [2]: inactive | Potency [3]: inactive | outcome [4]: inactive | outcome [5]: inactive | Potency [6]: inactive | Potency [7]: inactive | Potency [17]: inactive | Potency [9]: inactive | Potency [10]: inactive | Potency [18]: inactive | Potency [12]: inactive | Potency [19]: inactive | Potency [13]: inactive | Potency [14]: inactive | Potency [15]: inactive | Potency [16]: inactive

COc1cc(C(=O)NS(=O)(=O)c2ccccc2C)ccc1Cc1cn(C)c2ccc(NC(=O)OC3CCCC3)cc12
Potency [1]: inactive | Potency [2]: inactive | Potency [3]: inactive | outcome [4]: inactive | outcome [5]: inactive | Potency [6]: inactive | Potency [7]: inactive | Potency [8]: inactive | Potency [13]: inactive | Potency [14]: inactive | Potency [16]: inactive

CCC(CO)(CO)COCC(CC)(CO)CO
Potency [1]: inactive | Potency [2]: inactive | Potency [3]: inactive | outcome [4]: inactive | outcome [5]: inactive | Potency [7]: inactive | Potency [17]: inactive | Potency [8]: inactive | Potency [9]: inactive | Potency [10]: inactive | Potency [18]: inactive | Potency [11]: inactive | Potency [12]: inactive | Potency [19]: inactive | Potency [13]: inactive | Potency [16]: inactive

NC(=O)C(=O)N/N=C/c1ccc([N+](=O)[O-])o1
Potency [1]: inactive | Potency [2]: 29.8 µM (active) | Potency [3]: inactive | outcome [4]: inactive | outcome [5]: inactive | Potency [6]: inactive | Potency [7]: inactive | Potency [8]: inactive | Potency [9]: inactive | Potency [10]: inactive | Potency [18]: inactive | Potency [11]: inactive | Potency [19]: inactive | Potency [13]: inactive | Potency [14]: inactive | Potency [16]: inactive
